The source of these data is PubChem BioAssay (EPA / NIEHS).

Results filed as inconclusive are left out. Activity calls are given as the source filed them. The calls were made as follows, unless noted: active = hit-call score of the fitted dose curve at least 0.9, where 1 is the maximum; inconclusive = response in the unintended direction; inactive = score below 0.9.

The target in assay [1] is Oxysterols receptor LXR-alpha (Homo sapiens) (UniProt Q13133). In words: ATG_LXRa_TRANS: Attagene TRANS-FACTORIAL HepG2 Assay for human Liver X Receptor alpha (LXRa) (AID 2282980). To be noted: HepG2 Attagene TRANS reporter, LXRa transactivation. The method, boiled down: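 HepG2 cells were transiently transfected with multiplexed reporter units driven by chimeric LXRa–GAL4 fusion proteins, then dosed for 24 h. Reporter mRNA was quantified by RT-PCR, fluorescent labelling and capillary electrophoresis; gain of signal fitted against DMSO baseline.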

For assay [2], the target named is Nuclear receptor subfamily 4 group A member 2 (Homo sapiens) (UniProt P43354). Briefly: ATG_NURR1_TRANS: Attagene TRANS-FACTORIAL HepG2 Assay for human Nuclear Receptor Related Protein 1 (NURR1) (AID 2282985). The following applies: HepG2 Attagene TRANS reporter, mRNA readout. A digest of the protocol: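 After 24 h chemical dosing, total RNA from transiently transfected HepG2 cells was reverse-transcribed and reporter cDNA PCR-amplified, FAM-labelled and analysed by capillary electrophoresis. Activity fitted in positive direction, DMSO as negative control.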

The target in assay [3] is Transcriptional activator Myb (Homo sapiens) (UniProt P10242). Briefly: ATG_Myb_CIS: Attagene CIS-FACTORIAL HepG2 Assay for human Myeloblastosis (Myb) Proto-Oncogene Transcription Factor (AID 2282986; active = hit-call score of the fitted dose curve at least 0.9, where 1 is the maximum; inactive = score below 0.9). To be noted: HepG2 Attagene CIS-FACTORIAL Myb reporter transcription; actives raise or lower the signal. The method, boiled down:
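After 24 h of compound dosing, total RNA from transfected HepG2 cells is reverse-transcribed and the reporter sequences amplified, labeled and separated by capillary electrophoresis. Values come from bidirectional fitting against DMSO.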

Assay [4] deals with Nuclear respiratory factor 1 (Homo sapiens) (UniProt Q16656). In words: ATG_NRF1_CIS: Attagene CIS-FACTORIAL HepG2 Assay for human Nuclear Respiratory Factor 1 (NRF1) Orphan Gene (AID 2282987; active = hit-call score of the fitted dose curve at least 0.9, where 1 is the maximum; inactive = score below 0.9). The following applies: HepG2 NRF1 cis-element reporter, Attagene multiplex; actives raise or lower the signal. A digest of the protocol:
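Measured: fluorescent reporter-specific RT-PCR products from transfected HepG2 cells, separated by capillary electrophoresis. Exposure lasted 24 h. Analysis used bidirectional curve fitting with DMSO as negative control.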

Assay [5] in a line: ATG_NFI_CIS: Attagene CIS-FACTORIAL HepG2 Assay for human Nuclear Factor I (NFI) (AID 2282989; active = hit-call score of the fitted dose curve at least 0.9, where 1 is the maximum; inactive = score below 0.9). The following applies: HepG2 cis-regulatory reporter, NFI response element transcription; actives raise or lower the signal. A digest of the protocol: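 Reporter transcripts were measured by RT-PCR with fluorescent primer extension and capillary electrophoresis 24 h post-treatment. HepG2 cells carried transiently transfected cis-regulated reporter constructs reporting endogenous factor activity; gain or loss fitted against DMSO baseline.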

Assay [6] concerns the target Oxysterols receptor LXR-beta (Homo sapiens) (UniProt P55055). Briefly: ATG_LXRb_TRANS: Attagene TRANS-FACTORIAL HepG2 Assay for human Liver X Receptor beta (LXRb) (AID 2282981). To be noted: HepG2 Attagene TRANS GAL4-LXRb reporter, mRNA. A digest of the protocol:
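In this TRANS format, exogenous chimeric NR-Gal4 protein activity, not endogenous factors, drives reporter expression in transfected human HepG2 cells. Exposure lasted 24 h; reporter mRNA was read by fluorescent capillary electrophoresis.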

Assay [7] addresses Hepatocyte nuclear factor 4-alpha (Homo sapiens) (UniProt P41235). Briefly: ATG_HNF4a_TRANS: Attagene TRANS-FACTORIAL HepG2 Assay for human Hepatocyte Nuclear Factor 4 alpha (HNF4a) (AID 2282982). The following applies: HepG2 HNF4a transactivation reporter, mRNA readout. A digest of the protocol:
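Cells used were human HepG2, transiently carrying GAL4-UAS reporter units read out against exogenous NR-GAL4 chimeras. Reporter transcript levels after 24 h dosing were quantified by fluorescent RT-PCR and capillary electrophoresis.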

Assay [8] can be described thus: ATG_M_06_TRANS: Attagene TRANS-FACTORIAL HepG2 Assay for M06 Transcription Factor (Internal Marker) (AID 2282983). The following applies: HepG2 Attagene TRANS M06 internal marker reporter. A digest of the protocol:
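HepG2 cells transiently transfected with multiplexed GAL4-UAS reporter transcription units; after 24 h compound exposure, reporter mRNA measured by RT-PCR, FAM-labelled primer extension, HpaI digestion and capillary electrophoresis. Gain-of-signal fitted versus DMSO baseline; background control readout.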

Assay [9] in a line: ATG_M_32_TRANS: Attagene TRANS-FACTORIAL HepG2 Assay for M32 Transcription Factor (Internal Marker) (AID 2282984). The following applies: HepG2 Attagene TRANS M32 internal marker reporter. A digest of the protocol: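 Human hepatoma HepG2, transient MRTU transfection, 24 h treatment. RNA → RT-PCR → fluorescent primer extension → HpaI digest (2 h, 37 C) → CE. Positive-direction fit vs DMSO.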

Sequence of Oxysterols receptor LXR-beta (Homo sapiens) (P55055 whole entry, looked up, the tested form may be a part): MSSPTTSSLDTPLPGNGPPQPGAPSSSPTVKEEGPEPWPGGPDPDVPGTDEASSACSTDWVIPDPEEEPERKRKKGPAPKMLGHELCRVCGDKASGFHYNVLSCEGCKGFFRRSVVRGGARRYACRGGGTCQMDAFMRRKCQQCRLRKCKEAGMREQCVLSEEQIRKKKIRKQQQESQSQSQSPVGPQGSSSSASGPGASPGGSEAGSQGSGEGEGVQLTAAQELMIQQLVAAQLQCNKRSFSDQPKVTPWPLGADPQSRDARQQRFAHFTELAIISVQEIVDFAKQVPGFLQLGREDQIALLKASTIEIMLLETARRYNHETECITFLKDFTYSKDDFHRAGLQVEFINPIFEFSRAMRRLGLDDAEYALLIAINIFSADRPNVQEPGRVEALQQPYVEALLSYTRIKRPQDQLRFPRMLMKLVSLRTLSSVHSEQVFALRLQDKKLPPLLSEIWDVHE
Sequence of Nuclear receptor subfamily 4 group A member 2 (Homo sapiens) (P43354 whole entry, looked up): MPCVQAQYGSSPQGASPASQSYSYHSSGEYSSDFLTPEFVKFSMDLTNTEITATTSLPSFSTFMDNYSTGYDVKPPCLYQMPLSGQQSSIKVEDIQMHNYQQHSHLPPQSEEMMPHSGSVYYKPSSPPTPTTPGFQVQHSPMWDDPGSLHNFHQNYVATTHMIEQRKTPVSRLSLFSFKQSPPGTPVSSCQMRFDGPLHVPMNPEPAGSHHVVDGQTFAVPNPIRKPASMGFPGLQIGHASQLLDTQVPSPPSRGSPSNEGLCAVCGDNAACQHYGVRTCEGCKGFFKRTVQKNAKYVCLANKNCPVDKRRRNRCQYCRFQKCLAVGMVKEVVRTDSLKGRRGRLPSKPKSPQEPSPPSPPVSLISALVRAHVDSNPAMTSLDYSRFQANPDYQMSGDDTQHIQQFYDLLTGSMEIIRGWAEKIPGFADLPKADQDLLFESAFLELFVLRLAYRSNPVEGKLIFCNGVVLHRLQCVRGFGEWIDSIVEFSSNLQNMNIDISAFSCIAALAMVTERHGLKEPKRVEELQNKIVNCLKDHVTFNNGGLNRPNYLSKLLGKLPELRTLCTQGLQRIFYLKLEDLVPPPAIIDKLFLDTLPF
Sequence of Hepatocyte nuclear factor 4-alpha (Homo sapiens) (P41235 whole entry, looked up, the tested form may be a part): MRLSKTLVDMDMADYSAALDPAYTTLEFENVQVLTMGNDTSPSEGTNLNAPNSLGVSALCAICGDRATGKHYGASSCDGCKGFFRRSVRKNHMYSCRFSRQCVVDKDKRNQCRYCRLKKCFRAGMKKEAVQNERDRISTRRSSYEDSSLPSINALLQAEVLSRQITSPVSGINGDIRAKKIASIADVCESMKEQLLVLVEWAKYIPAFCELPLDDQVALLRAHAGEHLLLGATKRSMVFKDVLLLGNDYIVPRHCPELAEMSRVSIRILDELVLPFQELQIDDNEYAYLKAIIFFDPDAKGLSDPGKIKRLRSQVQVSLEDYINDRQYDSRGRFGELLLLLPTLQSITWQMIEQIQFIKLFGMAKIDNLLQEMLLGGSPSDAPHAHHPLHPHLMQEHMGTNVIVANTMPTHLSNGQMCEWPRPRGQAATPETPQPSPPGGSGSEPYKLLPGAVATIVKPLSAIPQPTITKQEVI
Sequence of Transcriptional activator Myb (Homo sapiens) (P10242 whole entry, looked up): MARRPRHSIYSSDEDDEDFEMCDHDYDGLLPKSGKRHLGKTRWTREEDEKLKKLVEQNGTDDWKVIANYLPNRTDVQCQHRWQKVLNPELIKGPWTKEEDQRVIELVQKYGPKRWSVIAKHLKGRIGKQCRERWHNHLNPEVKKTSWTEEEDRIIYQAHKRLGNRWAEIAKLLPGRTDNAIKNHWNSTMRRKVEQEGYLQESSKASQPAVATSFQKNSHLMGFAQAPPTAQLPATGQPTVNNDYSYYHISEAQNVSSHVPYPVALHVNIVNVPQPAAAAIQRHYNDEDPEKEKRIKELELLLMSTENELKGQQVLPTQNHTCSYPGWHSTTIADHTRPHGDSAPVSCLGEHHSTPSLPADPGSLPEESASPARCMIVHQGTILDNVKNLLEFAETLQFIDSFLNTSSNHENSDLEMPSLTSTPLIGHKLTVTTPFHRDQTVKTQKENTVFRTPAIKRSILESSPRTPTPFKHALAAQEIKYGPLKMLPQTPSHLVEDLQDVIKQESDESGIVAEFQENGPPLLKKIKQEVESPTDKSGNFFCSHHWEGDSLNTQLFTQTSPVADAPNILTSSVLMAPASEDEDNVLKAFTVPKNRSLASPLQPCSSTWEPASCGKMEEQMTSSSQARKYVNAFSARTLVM
Sequence of Oxysterols receptor LXR-alpha (Homo sapiens) (Q13133 whole entry, looked up, the tested form may be a part): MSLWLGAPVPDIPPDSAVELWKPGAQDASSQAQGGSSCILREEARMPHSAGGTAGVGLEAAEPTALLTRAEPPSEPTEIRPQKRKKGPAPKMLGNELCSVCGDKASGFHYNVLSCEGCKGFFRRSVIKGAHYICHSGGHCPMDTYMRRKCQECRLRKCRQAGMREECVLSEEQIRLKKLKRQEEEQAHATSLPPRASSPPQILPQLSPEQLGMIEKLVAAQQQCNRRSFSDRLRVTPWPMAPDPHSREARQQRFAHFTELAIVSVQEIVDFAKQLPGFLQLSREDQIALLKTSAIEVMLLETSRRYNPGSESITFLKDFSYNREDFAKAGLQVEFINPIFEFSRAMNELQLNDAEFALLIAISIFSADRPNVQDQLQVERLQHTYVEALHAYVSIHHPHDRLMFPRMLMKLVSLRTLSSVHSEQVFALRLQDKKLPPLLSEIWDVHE
Sequence of Nuclear respiratory factor 1 (Homo sapiens) (Q16656 whole entry, looked up): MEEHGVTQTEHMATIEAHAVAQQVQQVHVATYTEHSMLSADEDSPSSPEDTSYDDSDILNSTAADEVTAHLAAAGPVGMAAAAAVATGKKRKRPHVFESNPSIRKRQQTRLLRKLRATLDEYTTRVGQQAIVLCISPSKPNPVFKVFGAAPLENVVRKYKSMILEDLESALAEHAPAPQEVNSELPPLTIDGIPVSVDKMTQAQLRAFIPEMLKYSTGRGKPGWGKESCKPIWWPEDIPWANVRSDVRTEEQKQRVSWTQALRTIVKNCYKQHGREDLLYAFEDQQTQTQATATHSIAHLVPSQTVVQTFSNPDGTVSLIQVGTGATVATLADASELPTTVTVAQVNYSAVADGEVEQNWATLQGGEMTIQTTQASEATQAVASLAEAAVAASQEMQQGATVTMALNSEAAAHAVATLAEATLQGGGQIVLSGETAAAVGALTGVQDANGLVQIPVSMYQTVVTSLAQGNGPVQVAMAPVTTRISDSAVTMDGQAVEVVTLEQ

As to `COC(=O)c1ccc(C)cc1C1=NC(C)(C(C)C)C(=O)N1` (centres undefined) (tested in a mixture with another compound), the call in assay [1], in assay [2], in [3], in [4] and in assay [5] was inactive.
Consider `N[C@@H](Cc1cc(I)c(Oc2cc(I)c(O)c(I)c2)c(I)c1)C(=O)O`, for which the compound was called inactive in assay [6], in assay [7], in assay [8], in assay [9], in assay [2] and in [3]. The call in assay [4] and in assay [5] was inactive.
Consider `c1ccc2cc(Nc3ccc(Nc4ccc5ccccc5c4)cc3)ccc2c1`, for which the call in assay [1], in assay [8], in assay [3] and in [4] was inactive.
On to `CCC1CCCCC1`, for which the compound was classed as inactive in assay [1], in [3], in assay [4] and in assay [5].
On to `CCCCCCOCCOCCO`, for which the result in [6], in [7], in assay [8], in assay [9], in assay [3] and in assay [4] was inactive. The compound was classed as inactive in [5].
As for `CC(C)(N=C=O)c1cccc(C(C)(C)N=C=O)c1`, the outcome in assay [1], in assay [8], in [9], in [2], in assay [3] and in [5] was inactive.
For `CCc1ccc(O)c(OC)c1`, the compound was called inactive in [1], in [8], in assay [3] and in assay [5].
Consider `O=C(Nc1ccc2c(O)c(N=Nc3ccc(N=Nc4ccc(S(=O)(=O)O)cc4)cc3)c(S(=O)(=O)O)cc2c1)c1ccccc1`, for which the compound was called inactive in [1], in [8], in [9], in [3], in [4] and in assay [5].
With `COc1cccc(OC)c1O`, the call in assay [1], in [8], in [3], in assay [4] and in [5] was inactive.
As to `Cc1occc(=O)c1OC(=O)C(C)C`, the compound was classed as inactive in assay [1], in [7], in assay [9], in assay [2], in assay [3] and in [4]. For the same compound, in [5], the compound was classed as inactive.
On to `O=C(c1ccccc1)C(O)c1ccccc1` (centres undefined), for which the call in [1], in assay [3], in assay [4] and in [5] was inactive.
In the case of `Cc1c(C2(c3cc(Br)c(O)c(Br)c3C)OS(=O)(=O)c3ccccc32)cc(Br)c(O)c1Br`, the result in assay [1], in assay [7], in [9], in [2], in assay [3] and in [4] was inactive. The compound was classed as inactive in assay [5].
For the compound `CC(C)NCC(O)COc1ccc(CC(N)=O)cc1` (centres undefined), the compound was called inactive in [6], in assay [7], in assay [8], in assay [9], in assay [3] and in assay [4]. In assay [5], the compound was called inactive.
On to `CCOc1ccc(NC(=O)CC(C)=O)cc1`, for which the call in [6], in assay [7], in assay [8], in assay [9], in assay [3] and in [4] was inactive.
`CC(C)c1ccccc1O`: the compound was called inactive in [1], in assay [8], in [3], in assay [4] and in assay [5].
Usually AC50 stands for the concentration giving half of the maximal activity seen. Regarding `CCC(C)c1cc([N+](=O)[O-])cc([N+](=O)[O-])c1OC(=O)OC(C)C` (centres undefined), the result in [1], in [7] and in assay [9] was inactive. Besides, the AC50 was 27.1 µM (active) in [2], 156 µM (active) in assay [3], 143 µM (active) in assay [4] and 24.5 µM (active) in assay [5].
Turning to `CC(C)CCCCCCCCCCCCCCC(=O)O`, the compound was called inactive in [1], in assay [8], in assay [9] and in [3].
In the case of `CN(c1nccc(=O)[nH]1)C1CCN(c2nc3ccccc3n2Cc2ccc(F)cc2)CC1`, the result in assay [1], in [8], in assay [9], in assay [2], in [3] and in assay [4] was inactive. Also, in assay [5], the result was inactive.
`CCCC[O][Al]([O]CCCC)[O]CCCC`: the call in [1], in [8], in assay [9], in assay [3], in assay [4] and in assay [5] was inactive.
As for `C=C(C)C1CC=C(C)C(=O)C1` (centres undefined), the call in [6], in assay [7], in assay [8], in assay [3] and in assay [4] was inactive.
Regarding `CN(C)c1ccncc1`, the compound was called inactive in assay [1], in assay [7], in assay [3], in assay [4] and in assay [5].
For the compound `O=C1NC2NC(=O)NC2N1` (centres undefined), the outcome in assay [6], in assay [7], in [8], in [2], in assay [3] and in assay [4] was inactive. Moreover, the compound was classed as inactive in [5].
With `Nc1c(S(=O)(=O)O)cc(Br)c2c1C(=O)c1ccccc1C2=O`, the compound was called inactive in assay [1], in assay [8], in assay [9], in assay [3], in [4] and in assay [5].
With `CS(=O)(=O)c1ccc(C2=C(c3ccccc3)C(=O)OC2)cc1`, the call in assay [6], in assay [7], in [9], in assay [3], in assay [4] and in assay [5] was inactive.
`O=C1OC(=O)c2c(Br)c(Br)c(Br)c(Br)c21`: the call in assay [6], in [8], in assay [9], in assay [3], in assay [4] and in assay [5] was inactive.
In the case of `c1ccc(Oc2ccccc2)cc1`, the call in assay [6], in assay [7], in assay [9], in assay [2], in [3] and in assay [4] was inactive. In addition, the result in [5] was inactive.
As to `CCCC(=O)C(CC)Sc1ccoc1C` (centres undefined), the compound was called inactive in assay [6], in assay [8], in [9], in [2], in assay [3] and in assay [4]. In assay [5], the result was inactive.
In the case of `C[C@H](CCC(=O)NCC(=O)O)[C@H]1CC[C@H]2[C@@H]3[C@H](O)C[C@@H]4C[C@H](O)CC[C@]4(C)[C@H]3C[C@H](O)[C@]12C`, the compound was called inactive in assay [6], in assay [7], in assay [2], in assay [3] and in assay [4].
Turning to `Cc1[nH]c(=O)c(C#N)cc1-c1ccncc1`, the result in assay [6], in assay [8], in assay [3], in assay [4] and in assay [5] was inactive.
With `CCC(C)S` (centres undefined), the compound was called inactive in assay [6], in assay [9], in assay [3], in [4] and in assay [5].
For `CCCC(O)C(O)CO` (centres undefined), the call in assay [6], in assay [7], in assay [3], in assay [4] and in assay [5] was inactive.
As to `CCO/C=C1\N=C(c2ccccc2)OC1=O`, the result in assay [6], in [7], in assay [2], in [3], in [4] and in [5] was inactive.
